Compound activity deposited in PubChem BioAssay by National Center for Advancing Translational Sciences (NCATS).
In the library only some 0.86% were active in any assay of this set; here they are far more common.
PGK inhibitor: blocks T. brucei phosphoglycerate kinase | AID 602233 | PGK/GAPDH coupled, Kinase-Glo luminescence, 60 min | 380,000 compounds, 0.043% hits | P07378 | Potency, µM (titrated, usually from 57.5 µM), usual class: inhibitors; note: nearly all actives have a fitted effect of over 60% in size
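Luminescent ATP detection (Kinase-Glo Plus) follows a 60-minute room-temperature incubation, with wells lacking PGK as controls. Buffer: 100 mM TEA (pH 7.6), 5 mM MgCl2, 0.01% Tween-20. Coupling enzyme GAPDH (100 nM final) supplies unstable 1,3-BPG in-well.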
FEN1 inhibitor: blocks human flap endonuclease 1 | Recombinant FEN1 flap cleavage, fluorescence, 15 min | 390,000 compounds, 0.35% hits | Potency, µM (highest dose often 114 µM), hits mostly inhibitors | P39748; note: nearly all actives have a fitted effect of over 65% in size
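Quantitative HTS format: each compound was titrated, incubated with 10 nM nuclease for 15 min at room temperature, then challenged with flap substrate at 50 nM final. Signal change over 15 min gave concentration–effect curves.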
RECQ1 helicase: inhibitors of human RECQ1 DNA helicase; 240,000 compounds, 0.54% hits; Potency, µM (highest dose often 57.3 µM), actives largely listed as inhibitors; P46063; AID 2549; RECQ1 DNA unwinding, red fluorescence kinetic read; note: nearly all actives have a fitted effect of over 30% in size
Target sequence (P46063 whole entry, looked up): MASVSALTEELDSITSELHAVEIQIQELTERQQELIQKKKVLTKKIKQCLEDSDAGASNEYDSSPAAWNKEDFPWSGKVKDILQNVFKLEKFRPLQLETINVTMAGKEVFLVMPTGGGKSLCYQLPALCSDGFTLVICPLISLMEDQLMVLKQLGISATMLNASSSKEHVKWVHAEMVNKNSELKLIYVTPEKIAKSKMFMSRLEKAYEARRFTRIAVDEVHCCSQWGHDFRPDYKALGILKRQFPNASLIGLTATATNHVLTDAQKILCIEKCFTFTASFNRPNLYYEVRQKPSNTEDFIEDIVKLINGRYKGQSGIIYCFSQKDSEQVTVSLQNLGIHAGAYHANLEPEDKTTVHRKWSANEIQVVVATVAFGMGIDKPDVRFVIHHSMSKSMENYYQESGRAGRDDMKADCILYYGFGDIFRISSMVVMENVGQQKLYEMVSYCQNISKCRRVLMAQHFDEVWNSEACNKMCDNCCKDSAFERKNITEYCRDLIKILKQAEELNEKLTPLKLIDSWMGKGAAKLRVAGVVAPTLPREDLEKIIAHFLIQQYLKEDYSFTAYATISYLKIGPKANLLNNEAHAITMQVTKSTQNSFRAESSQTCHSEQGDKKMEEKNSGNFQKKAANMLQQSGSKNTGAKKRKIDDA
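50 nM RECQ1T1 preincubated 15 min with compound in Tris pH 8.0 buffer with MgCl2, DTT, Tween-20 and 2.5 ug/ml poly(dI-dC); started with 200 nM TAMRA/BHQ-2 forked duplex and 2 mM ATP. Unwinding read as fluorescence (525/598 nm), two reads 2 h apart.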
GLS inhibitor: inhibitors of human glutaminase (GLS). AID 624170. O94925. GLS enzymatic activity, qHTS titration. Potency, µM (doses to about 45.5 µM), actives largely listed as inhibitors. 410,000 compounds, 0.21% hits
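Two-point fluorescence kinetic (t0, 30 min RT) for hKGA; glutamate detected via glutamate oxidase–HRP–Amplex Red. Substrate: 1 mM L-glutamine solution; buffer 45 mM KH2PO4, pH 8.2.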
BLM helicase inh: inhibitors of human Bloom syndrome helicase BLM. recombinant BLM DNA unwinding, fluorescence dequenching. AID 2528. P54132. 350,000 compounds, 0.2% hits. Potency, µM (series often up to 56.1 µM), usual class: inhibitors; note: nearly all actives have a fitted effect of over 35% in size
APEX1 inh: APE1 (human) endonuclease inhibition; P27695; Potency, µM (doses to about 65.8 µM), hits mostly inhibitors; 350,000 compounds, 0.35% hits; recombinant APE1, TAMRA/BHQ-2 abasic DNA cleavage fluorescence; note: nearly all actives have a fitted effect of over 55% in size
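Enzyme (0.75 nM final) and test compound are incubated 15 min at room temperature before adding 50 nM quenched THF abasic-site duplex. Cleavage dequenches TAMRA, followed at 525/598 nm over three reads one minute apart.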
Hits are given with their value; – = inactive; ? = inconclusive; · = no result given; ! = a repeat was not active; [ ] = dose if it differs, or a comment. Calls come from the whole dose curve; as a rule, active = well fitted curve in the direction sought with a large enough effect; inconclusive = small, poorly fitted or top-dose-only effect, or another doubt; inactive = no such curve, though single readings can be large; an effect the other way counts as inactive or inconclusive.

SMILES	PGK inhibitor	FEN1 inhibitor	RECQ1 helicase	GLS inhibitor	BLM helicase inh	APEX1 inh
Cc1ccc(NC(=O)CCNS(=O)(=O)c2ccc3c(c2)CCCC(=O)N3)cc1	–	–	·	–	–	·
Cc1c(CC(=O)NCC(=O)O)c(=O)oc2cc3occ(-c4ccccc4)c3cc12	–	–	·	3.98µM	–	–
Cc1cc(/C=N/O)c(C)n1-c1ccccc1	–	–	–	–	–	–
Cn1nnnc1SCCCNCc1cccc(OCc2ccccc2)c1	–	–	·	–	–	·
O=C1c2c(O)cc(O)cc2O[C@H](c2ccc(O)c(O)c2)[C@@H]1O	·	·	17.8µM	·	–	?
Cc1ccccc1-c1nc(N2CCN(C)CC2)c2ccccc2n1	·	·	–	·	–	–
O=C1S/C(=C\C=C\c2ccco2)C(=O)N1c1ccc(O)cc1	–	–	–	?	25µM	–
CCOC(=O)CSC1=Nc2ccccc2C2=NC(CC(=O)NCc3ccc4c(c3)OCO4)C(=O)N12 (stereo unspecified)	–	–	–	?	–	–
Cc1ccccc1-c1nc(N2CCOCC2)c2ccccc2n1	·	·	–	·	–	8.91µM
CN(C)c1ccc2c(-c3ccccc3)c3ccc(=[N+](C)C)cc-3oc2c1	·	·	28µM	·	28µM	28µM
O=C1[C@H]2[C@H]3[C@H](O)[C@H](O)C/C(=N/OC[C@@H](O)COCc4ccco4)[C@@H]3CC[C@@H]2C(=O)N1Cc1ccccc1	·	·	–[11.5 µM]	·	–[12.4 µM]	?
Cc1sc(-n2c(C)cc(/C=C3\SC(=S)NC3=O)c2C)c(C#N)c1C	–	?	28.2µM	–	–	–
O=C1C(=Cc2cccn2-c2ccccc2)C(=O)c2ccccc21	–	–	–	–	–	–
O=S(=O)(c1ccc(Br)cc1Cl)N1CCN(CCO)CC1	–	–	–	–	–	–
COc1cc2c(NC3CCN(C)CC3)nc(N3CCCN(C)CC3)nc2cc1OCCCN1CCCCC1	·	22.4µM	·	·	·	·
C=Cc1ccc(Cn2c(C(=O)O)c(CNCCc3ccccc3)c3ccc(C)cc32)cc1	–	–	·	–	–	·
Cc1ccc(-n2c(O)c(C=Nc3ccccc3-c3n[nH]c(=S)[nH]c3=O)c3ccccc3c2=O)c(C)c1	–	?	–	–	–	–
COc1cccc2cc(C(=O)N3CC(C)OC(C)C3)c(=O)oc12 (stereo unspecified)	–	–	·	–	–	–
COc1cc(NC(=S)NCCC(c2ccccc2)c2ccccc2)cc(OC)c1	–	79µM	–	–	–	–
C/C=C1\[C@H]2C=C(C)C[C@]1(N)c1ccc(=O)[nH]c1C2	·	·	·	·	·	–
Cc1ccc(Cn2c(=O)sc3ccccc3c2=O)cc1	·	–	–	–	–	–
COc1ccccc1NC(=O)CSc1sc2c(O)cc(=O)[nH]c2c1C#N	–	50.1µM	·	–	–	–[12.4 µM]
NC(=S)N=Nc1c(O)cc(O)c2[nH]c(=O)ccc12	?	12.6µM	·	?	·	·
COc1cc(C2NC(=O)NC(C)=C2C(=O)OCc2ccccc2)ccc1O (stereo unspecified)	–	–	–	–	14.1µM	–
O=Cc1cc2ccccc2cc1O	·	–	·	·	·	·
SMILES	PGK inhibitor	FEN1 inhibitor	RECQ1 helicase	GLS inhibitor	BLM helicase inh	APEX1 inh
CCOc1ccc2nc(N3C(=O)/C(=C/c4ccc(Cl)cc4)NC3=S)sc2c1	–	–	–	–	28.2µM	–
CC(CCC(C)[n+]1cccc(C#N)c1)[n+]1cccc(C#N)c1 (stereo unspecified)	·	–	·	·	·	·
O=C(O)CCCN1C(=O)/C(=C\c2ccc(-c3nc4ccccc4s3)o2)SC1=S	?	35.5µM	?	?	–	?
Cc1cc(C)c(S(=O)(=O)c2ccc(F)cc2C)c(Cl)n1	–	–	·	16µM	–	–
CCCCCCCCC#CCC#CCC#CCCCC(=O)O	·	·	20µM!	·	–	?
Cc1cc(C)c2nc3sc(=Cc4ccc(-c5ccccc5C(=O)O)o4)c(=O)n3c2c1	·	·	·	12.6µM	·	·
COc1ccc(-c2cc3nc(C)n(N)c(=O)c3s2)cc1	4.47µM	–	–	–	–	–
Cc1ccc(Cl)cc1N1CCN(C(=O)Cn2nc(C)n3c(cc4sccc43)c2=O)CC1	–	–	·	–	–	·
ClN=C1C=CC=CC1=NCl	·	·	·	10µM	·	·
Cc1ccc(/C=N/NC(=O)NC2CCCCC2)o1	–	–	–	–	–	–
Cc1ccc2c(c1)CCCN2C(=O)c1cnn2c1NC(=C1CC1)C=C2C(F)F	·	–	·	·	·	·
